This is an account of results in PubChem BioAssay (NCATS).

Structures are written as SMILES. Records with an inconclusive call do not appear. Unmarked numbers belong to inactive results. Calls follow the shape of the dose curve; as a rule, active = well fitted curve in either direction with a large enough effect (not every such curve was filed as active); inconclusive = small, poorly fitted or top-dose-only effect, or another doubt; inactive = flat fitted curve, though single readings scatter.
% is scaled to controls: 0 for no effect and ±100 for the full control effect.

The first assay is described as follows: NFAT Signaling Pathway (AID 444).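 Also: carbachol stimulus at about its EC50 of 1 µM final.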 The settings on record: Jurkat NFAT-bla M1, carbachol, beta-lactamase ratio, 5 h; at 7.69 µM (top of the series) unless noted. A digest of the protocol: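 Jurkat cells with NFAT-driven β-lactamase reporter and co-expressed M1 receptor, stimulated with carbachol (final 1 uM, ~EC50), compound titration, 5 h at 37 °C. CCF4 loaded 1 h at RT; 460/530 nm ratio gave %activity and AC50.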
Take `Cc1noc(C)c1C(=O)N1CCC[C@@]2(CCN(C(=O)NC(C)C)C2)C1`: the activity change, negative = inhibition was 7.59%.

With `COCC(=O)N1CCC2(CC1)CN(C(=O)Nc1cccc(C#N)c1)C2`, the activity change, negative = inhibition is 9.29%.

Regarding `Cc1noc(C)c1C(=O)N1CCC2(CCN(C(=O)NC(C)C)CC2)CC1`, the activity change, negative = inhibition is 5.4%.

On to `O=C(Nc1ccccc1)N1CC[C@@]2(CCCN(C(=O)c3ccco3)C2)C1`, for which the activity change, negative = inhibition is 4.43%.

As for `CC(=O)N1CCC2(CCCN(c3ccccn3)C2)CC1`, the activity change, negative = inhibition was 3.45%.

In the case of `CC(=O)N1CCC2(CCN(Cc3ccncc3)CC2)CC1`, the activity change, negative = inhibition was -0.25%.

As for `O=C(Nc1cccc(F)c1)N1CCC2(CCNCC2)CC1`, the activity change, negative = inhibition is -3.25%.

As for `COCC(=O)N1CCC2(CC1)CN(C(=O)Nc1cccc(F)c1)C2`, the activity change, negative = inhibition was 9.78%.

For the compound `COCC(=O)N1CCC2(CC1)CN(Cc1cc(C(F)(F)F)cc(C(F)(F)F)c1)C2`, the activity change, negative = inhibition is 23.6%.

As to `COCC(=O)N1CCC2(CCCN(C(=O)Nc3cccc(F)c3)C2)CC1`, the activity change, negative = inhibition was 3.84%.

`COCC(=O)N1CCC2(CC1)CN(C(=O)Nc1ccc(OC)cc1)C2`: the activity change, negative = inhibition was 21.1%.

`Cn1cccc1C(=O)N1CCC2(CC1)CN(C(=O)Nc1ccccc1)C2`: the activity change, negative = inhibition was 8.61%.

As for `COC(=O)N1CCC[C@@]2(CCN(C(=O)Nc3ccccc3)C2)C1`, the activity change, negative = inhibition is 8.29%.

In the case of `O=C(c1ccncc1)N1CCC2(CC1)CN(c1ncccn1)C2`, the activity change, negative = inhibition was 6.22%.

Turning to `CC(C)NC(=O)N1CCC2(CC1)CCN(C(=O)c1ccco1)CC2`, the activity change, negative = inhibition was 12%.

Take `O=C(Nc1ccccc1)N1CC2(CCN(C(=O)c3ccco3)CC2)C1`: the activity change, negative = inhibition was 3.9%.

In the case of `COc1ccccc1CN1CCCC2(CCNCC2)C1`, the activity change, negative = inhibition was -29.2%.

As to `COC(=O)N1CCC[C@@]2(CCN(c3ccccn3)C2)C1`, the activity change, negative = inhibition was -1.97%.

As to `Cn1cccc1C(=O)N1CCC2(CCN(C(=O)Nc3cccc(F)c3)CC2)CC1`, the activity change, negative = inhibition is 15.8%.

Take `O=C(c1csnn1)N1CCC2(CC1)CN(Cc1cc(C(F)(F)F)cc(C(F)(F)F)c1)C2`: the activity change, negative = inhibition is -21.8%.

In the case of `O=C(Nc1ccccc1)N1CCC2(CC1)CCN(C(=O)c1csnn1)CC2`, the activity change, negative = inhibition is 11.2%.

Turning to `CN1CCC2(CC1)CCN(C(=O)c1cc(C(F)(F)F)cc(C(F)(F)F)c1)CC2`, the activity change, negative = inhibition was -5.98%.

For the compound `CC(=O)N1CCC2(CCN(Cc3nccs3)CC2)CC1`, the activity change, negative = inhibition was -2.08%.

As to `COc1ccccc1CN1CCC2(CC1)CCN(C(C)=O)CC2`, the activity change, negative = inhibition is -28.3%.

In the case of `CS(=O)(=O)N1CCC2(CCN(C(=O)Nc3cccc(C#N)c3)CC2)CC1`, the activity change, negative = inhibition is 16.4%.

For the compound `COc1ccc(NC(=O)N2CCC3(CC2)CCN(C(=O)c2cnccn2)CC3)cc1`, the activity change, negative = inhibition was 9.86%.

For `O=C(c1ccco1)N1CCC2(CC1)CCN(c1ccccc1)CC2`, the activity change, negative = inhibition was -1.84%.

As for `COc1ccc(NC(=O)N2CC[C@@]3(CCCNC3)C2)cc1`, the activity change, negative = inhibition is -5.59%.

`Cc1noc(C)c1C(=O)N1CCC[C@@]2(CCN(c3ncccn3)C2)C1`: the activity change, negative = inhibition was 7.6%.

Consider `COC(=O)N1CCC2(CC1)CN(C(=O)Nc1ccccc1)C2`, for which the activity change, negative = inhibition was 8.68%.

For `COCC(=O)N1CCC2(CC1)CCN(C(=O)Nc1cccc(F)c1)CC2`, the activity change, negative = inhibition was 3.94%.

Turning to `O=C(Nc1ccccc1)N1CCC2(CC1)CCN(C(=O)c1cnccn1)CC2`, the activity change, negative = inhibition was 11.9%.

Consider `COC(=O)N1CCC2(CCN(Cc3nccs3)CC2)CC1`, for which the activity change, negative = inhibition was -25.8%.

As to `COc1ccc(NC(=O)N2CC3(CCN(C(=O)c4ccco4)CC3)C2)cc1`, the activity change, negative = inhibition was 3.69%.

On to `COc1ccc(NC(=O)N2CC3(CCN(C(=O)c4c(C)noc4C)CC3)C2)cc1`, for which the activity change, negative = inhibition was 15.1%.

In the case of `CC(C)NC(=O)N1CC[C@@]2(CCCN(C(=O)c3cccn3C)C2)C1`, the activity change, negative = inhibition was -8.88%.

With `FC(F)(F)c1cc(CN2CC3(CCNCC3)C2)cc(C(F)(F)F)c1`, the activity change, negative = inhibition is 10.6%.

On to `O=C(Nc1cccc(F)c1)N1CC2(CCN(S(=O)(=O)c3ccccc3)CC2)C1`, for which the activity change, negative = inhibition is 22.6%.

Turning to `COCC(=O)N1CCC[C@@]2(CCN(c3ncccn3)C2)C1`, the activity change, negative = inhibition was -4.08%.

A further assay can be described thus: Stat Signaling Pathway (AID 446).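 Also: ME-180 cervical cancer cells given 40 pM IL-6 alongside compound; SIE-controlled beta-lactamase reporter measured as 460/530 nm FRET emission ratio.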 To be noted: ME-180 SIE beta-lactamase reporter, IL-6 stimulated, 5 h; at 7.69 µM (top of the series) unless noted. A digest of the protocol: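 ME-180 SIE-bla cells; overnight plating; cpd + IL-6 40 pM, 5 h, 37 C; LiveBLAzer 2.5 h RT; 460/530 nm emission ratio. Normalized to 300 pM IL-6 and 125 nM JAK inhibitor controls.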
As to `Cc1noc(C)c1C(=O)N1CCC[C@@]2(CCN(C(=O)NC(C)C)C2)C1`, the activity, negative = inhibition was -12.3%.

With `COCC(=O)N1CCC2(CC1)CN(C(=O)Nc1cccc(C#N)c1)C2`, the activity, negative = inhibition was 11.7%.

`Cc1noc(C)c1C(=O)N1CCC2(CCN(C(=O)NC(C)C)CC2)CC1`: the activity, negative = inhibition was 3.31%.

Consider `O=C(Nc1ccccc1)N1CC[C@@]2(CCCN(C(=O)c3ccco3)C2)C1`, for which the activity, negative = inhibition was -3.48%.

For `CC(=O)N1CCC2(CCCN(c3ccccn3)C2)CC1`, the activity, negative = inhibition was -5.49%.

In the case of `CC(=O)N1CCC2(CCN(Cc3ccncc3)CC2)CC1`, the activity, negative = inhibition was -6.6%.

For `O=C(Nc1cccc(F)c1)N1CCC2(CCNCC2)CC1`, the activity, negative = inhibition was -4.9%.

With `COCC(=O)N1CCC2(CC1)CN(C(=O)Nc1cccc(F)c1)C2`, the activity, negative = inhibition was -2.66%.

Take `COCC(=O)N1CCC2(CC1)CN(Cc1cc(C(F)(F)F)cc(C(F)(F)F)c1)C2`: the activity, negative = inhibition is -2.63%.

With `COCC(=O)N1CCC2(CCCN(C(=O)Nc3cccc(F)c3)C2)CC1`, the activity, negative = inhibition was -4.68%.

As to `COCC(=O)N1CCC2(CC1)CN(C(=O)Nc1ccc(OC)cc1)C2`, the activity, negative = inhibition was 2.17%.

Turning to `Cn1cccc1C(=O)N1CCC2(CC1)CN(C(=O)Nc1ccccc1)C2`, the activity, negative = inhibition is -5.03%.

In the case of `COC(=O)N1CCC[C@@]2(CCN(C(=O)Nc3ccccc3)C2)C1`, the activity, negative = inhibition was -0.455%.

Regarding `O=C(c1ccncc1)N1CCC2(CC1)CN(c1ncccn1)C2`, the activity, negative = inhibition is -10.2%.

Turning to `CC(C)NC(=O)N1CCC2(CC1)CCN(C(=O)c1ccco1)CC2`, the activity, negative = inhibition is 8.93%.

As to `O=C(Nc1ccccc1)N1CC2(CCN(C(=O)c3ccco3)CC2)C1`, the activity, negative = inhibition was 4.13%.

With `COc1ccccc1CN1CCCC2(CCNCC2)C1`, the activity, negative = inhibition is 2.38%.

Take `COC(=O)N1CCC[C@@]2(CCN(c3ccccn3)C2)C1`: the activity, negative = inhibition is 7.71%.

As to `Cn1cccc1C(=O)N1CCC2(CCN(C(=O)Nc3cccc(F)c3)CC2)CC1`, the activity, negative = inhibition is -3.96%.

For `O=C(c1csnn1)N1CCC2(CC1)CN(Cc1cc(C(F)(F)F)cc(C(F)(F)F)c1)C2`, the activity, negative = inhibition was 3.59%.

In the case of `O=C(Nc1ccccc1)N1CCC2(CC1)CCN(C(=O)c1csnn1)CC2`, the activity, negative = inhibition is -9.72%.

As to `CN1CCC2(CC1)CCN(C(=O)c1cc(C(F)(F)F)cc(C(F)(F)F)c1)CC2`, the activity, negative = inhibition is -2.34%.

Regarding `CC(=O)N1CCC2(CCN(Cc3nccs3)CC2)CC1`, the activity, negative = inhibition is 17%.

On to `COc1ccccc1CN1CCC2(CC1)CCN(C(C)=O)CC2`, for which the activity, negative = inhibition is 0.91%.

Turning to `CS(=O)(=O)N1CCC2(CCN(C(=O)Nc3cccc(C#N)c3)CC2)CC1`, the activity, negative = inhibition is -21%.

In the case of `COc1ccc(NC(=O)N2CCC3(CC2)CCN(C(=O)c2cnccn2)CC3)cc1`, the activity, negative = inhibition was 0.353%.

For `O=C(c1ccco1)N1CCC2(CC1)CCN(c1ccccc1)CC2`, the activity, negative = inhibition is -6.6%.

Turning to `COc1ccc(NC(=O)N2CC[C@@]3(CCCNC3)C2)cc1`, the activity, negative = inhibition was -0.259%.

Regarding `Cc1noc(C)c1C(=O)N1CCC[C@@]2(CCN(c3ncccn3)C2)C1`, the activity, negative = inhibition is -3.95%.

As for `COC(=O)N1CCC2(CC1)CN(C(=O)Nc1ccccc1)C2`, the activity, negative = inhibition was 1.2%.

Consider `COCC(=O)N1CCC2(CC1)CCN(C(=O)Nc1cccc(F)c1)CC2`, for which the activity, negative = inhibition is -5.26%.

Take `O=C(Nc1ccccc1)N1CCC2(CC1)CCN(C(=O)c1cnccn1)CC2`: the activity, negative = inhibition was 2.97%.

For `COC(=O)N1CCC2(CCN(Cc3nccs3)CC2)CC1`, the activity, negative = inhibition was 0.339%.

As to `COc1ccc(NC(=O)N2CC3(CCN(C(=O)c4ccco4)CC3)C2)cc1`, the activity, negative = inhibition is -3.56%.

With `COc1ccc(NC(=O)N2CC3(CCN(C(=O)c4c(C)noc4C)CC3)C2)cc1`, the activity, negative = inhibition is -8.69%.

In the case of `CC(C)NC(=O)N1CC[C@@]2(CCCN(C(=O)c3cccn3C)C2)C1`, the activity, negative = inhibition is -1.46%.

For the compound `FC(F)(F)c1cc(CN2CC3(CCNCC3)C2)cc(C(F)(F)F)c1`, the activity, negative = inhibition was 3.31%.

With `O=C(Nc1cccc(F)c1)N1CC2(CCN(S(=O)(=O)c3ccccc3)CC2)C1`, the activity, negative = inhibition is -14.1%.

With `COCC(=O)N1CCC[C@@]2(CCN(c3ncccn3)C2)C1`, the activity, negative = inhibition was -2.01%.
